Test results taken from PubChem BioAssay (NCATS).
Inconclusive results are not listed. Activity calls are given as the source filed them. The call rests on the fitted dose curve; in most records, active means well fitted inhibition curve with a large enough effect in the repeat runs; inconclusive means weak or mixed curves; inactive means no such curve, though single readings can be large or run the other way.

The molecules below were run against Cytochrome P450 2C9 (Homo sapiens) (UniProt P11712) (assay: Cytochrome P450 family 2 subfamily C member 9 (CYP2C9) small molecule antagonists: luciferase biochemical (cell-free) qHTS assay (AID 1645842; further: nearly all actives have a fitted effect of over 55% in size)). Settings: P450-Glo CYP2C9 enzyme assay, luciferin luminescence; series mostly up to 57.4 µM.
Cytochrome P450 2C9 (Homo sapiens), sequence (P11712 whole entry, looked up): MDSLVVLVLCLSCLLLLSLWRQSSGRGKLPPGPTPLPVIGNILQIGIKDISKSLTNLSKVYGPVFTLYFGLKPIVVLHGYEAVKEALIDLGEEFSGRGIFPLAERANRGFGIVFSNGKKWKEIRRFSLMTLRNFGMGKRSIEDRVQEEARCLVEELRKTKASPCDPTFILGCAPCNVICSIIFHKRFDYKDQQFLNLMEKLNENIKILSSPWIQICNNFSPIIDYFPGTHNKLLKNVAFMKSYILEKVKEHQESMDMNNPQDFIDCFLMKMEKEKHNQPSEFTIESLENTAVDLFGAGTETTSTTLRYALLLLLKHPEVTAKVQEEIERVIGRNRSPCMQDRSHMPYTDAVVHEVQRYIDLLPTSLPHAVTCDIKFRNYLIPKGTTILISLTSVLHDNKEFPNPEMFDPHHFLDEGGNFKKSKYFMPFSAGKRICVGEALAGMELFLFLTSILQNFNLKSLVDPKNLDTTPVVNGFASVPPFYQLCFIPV
Outline: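 P450-Glo CYP2C9 system: proluciferin substrate with enzyme in mix containing 0.4% BSA, 10 min at room temperature, then NADPH regeneration solution added and incubated 1 h at 37C. Detection reagent stopped reaction; luminescence read after 20 min as RLU.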
Potency means the concentration at half of the fitted maximal effect.

| Compound | Potency |
| --- | --- |
| Cc1ccc(-c2c(-c3nn(C)c4ncnc(N5CCC(N6CCCCC6)C5)c34)cnn2C)cc1 (configuration not stated) | 19 µM (active) |
| COc1cccc(C(=O)NCCNc2nc3cc(C)cc(C)c3cc2C#N)c1 | 1.69 µM (active) |
| NC(=O)c1ccc(F)c2c1C[C@@H](N(C1CCC1)C1CCC1)CO2 | inactive |
| NCCCCN(Cc1nc2ccccc2[nH]1)[C@H]1CCCc2cccnc21 | 6.74 µM (active) |
| Cc1cc(C)c2nc(-c3ccccn3)cc(C(=O)Nc3ccc(S(=O)(=O)Nc4onc(C)c4C)cc3)c2c1 | 26.8 µM (active) |
| CCNC(=O)C1CC(F)(c2ccc(CN3CCCC3)c(F)c2)C1 (configuration not stated) | inactive |
| CN1CCN(C2=Nc3ccccc3Nc3ccc(O)cc32)CC1 | inactive |
| COc1ccc(CCc2nc3cc(-c4c(C)noc4C)ccc3n2C[C@H](C)N2CCOCC2)cc1Cl | 15.1 µM (active) |
| CC[C@H](NC(=O)c1c(O)c(-c2ccccc2)nc2ccccc12)c1ccccc1 | 16.9 µM (active) |
| CC[C@@H](Nc1c(Nc2cccc(C(=O)N(C)C)c2O)c(=O)c1=O)c1ccc(C)o1 | 2.39 µM (active) |
| CC1(C)CC=C(c2cnc3ccccc3c2)c2cc(C(=O)Nc3ccc(C(=O)O)cc3)ccc21 | 21.3 µM (active) |
| O=C(NC1Cc2ccccc2N(C[C@@H](O)CO)C1=O)c1cc2cc(Cl)sc2[nH]1 (some centres not stated) | 21.3 µM (active) |
